# Measurements taken from the supplement of paper PMC9794691.
# Tested on: PC9
# Assay: area under confluence curve of osimertinib + compound combination regimen (DTP regrowth); compare to osimertinib-only DTP control AUC of the same experiment (AUC (confluence x time, arbitrary))
# Procedure: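 compare to osimertinib-only DTP control AUC of the same experiment; Long-term drug-tolerant persister (DTP) screen in EGFR-mutant NSCLC cell lines in 48-well plates. The test compound was given at one fixed dose with osimertinib, either upfront (from day 0 to the DTP stage at 10-21 days, then drug-free medium) or sequentially (osimertinib alone to the DTP stage, then the test compound). IncuCyte confluence was tracked until osimertinib-only controls regrew, and AUC was computed in Prism. AUC scale depends on experiment duration, so each row carries the same-experiment osimertinib-only DTP and DMSO control AUCs; combination activity = control minus combo AUC. Osimertinib dose not stated.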
# [1] = test compound dose 1000 nM, dosing schedule: sequential, osimertinib-only DTP control AUC in same experiment: 15001, DMSO control AUC in same experiment: 22064
# [2] = test compound dose 1000 nM, dosing schedule: upfront, osimertinib-only DTP control AUC in same experiment: 24924, DMSO control AUC in same experiment: 22064
smiles,measurement,setting,value
Cc1nc(-c2nc(-c3ccc(OC(F)(F)F)cc3)no2)nn1Cc1cccc(N2CCC(S(C)(=O)=O)CC2)c1 + C=CC(=O)Nc1cc(Nc2nccc(-c3cn(C)c4ccccc34)n2)c(OC)cc1N(C)CCN(C)C [osimertinib],area under confluence curve,"test compound dose 10 nM, dosing schedule: sequential, osimertinib-only DTP control AUC in same experiment: 11178, DMSO control AUC in same experiment: 18385",9950
same,area under confluence curve,"test compound dose 10 nM, dosing schedule: sequential, osimertinib-only DTP control AUC in same experiment: 12231, DMSO control AUC in same experiment: 19076",3870
same,area under confluence curve,"test compound dose 10 nM, dosing schedule: upfront, osimertinib-only DTP control AUC in same experiment: 16535, DMSO control AUC in same experiment: 19076",12500
same,area under confluence curve,"test compound dose 10 nM, dosing schedule: upfront, osimertinib-only DTP control AUC in same experiment: 16887, DMSO control AUC in same experiment: 18385",15300
Cc1nc(Nc2ncc(C(=O)Nc3c(C)cccc3Cl)s2)cc(N2CCN(CCO)CC2)n1 [Dasatinib] + C=CC(=O)Nc1cc(Nc2nccc(-c3cn(C)c4ccccc34)n2)c(OC)cc1N(C)CCN(C)C [osimertinib],area under confluence curve,"test compound dose 30 nM, dosing schedule: sequential, osimertinib-only DTP control AUC in same experiment: 10175, DMSO control AUC in same experiment: 27958",2120
same,area under confluence curve,"test compound dose 30 nM, dosing schedule: sequential, osimertinib-only DTP control AUC in same experiment: 12589, DMSO control AUC in same experiment: 28243",1440
same,area under confluence curve,"test compound dose 30 nM, dosing schedule: upfront, osimertinib-only DTP control AUC in same experiment: 16088, DMSO control AUC in same experiment: 28243",1770
same,area under confluence curve,"test compound dose 30 nM, dosing schedule: upfront, osimertinib-only DTP control AUC in same experiment: 16134, DMSO control AUC in same experiment: 27958",2420
COC[C@H]1Cn2cc(-c3nc(Nc4ccnn4C)ncc3C)nc2C(=O)N1Cc1ccc(F)c(F)c1 + C=CC(=O)Nc1cc(Nc2nccc(-c3cn(C)c4ccccc34)n2)c(OC)cc1N(C)CCN(C)C [osimertinib],area under confluence curve,"test compound dose 100 nM, dosing schedule: sequential, osimertinib-only DTP control AUC in same experiment: 11414, DMSO control AUC in same experiment: 31219",6430
same,area under confluence curve,"test compound dose 100 nM, dosing schedule: sequential, osimertinib-only DTP control AUC in same experiment: 14554, DMSO control AUC in same experiment: 49189",2470
same,area under confluence curve,"test compound dose 100 nM, dosing schedule: upfront, osimertinib-only DTP control AUC in same experiment: 18848, DMSO control AUC in same experiment: 31219",2020
same,area under confluence curve,"test compound dose 100 nM, dosing schedule: upfront, osimertinib-only DTP control AUC in same experiment: 24473, DMSO control AUC in same experiment: 49189",2580
CNC(=O)c1cccc(-c2ccc3c(N4CCOC[C@@H]4C)nc(N4CCOC[C@@H]4C)nc3n2)c1 + C=CC(=O)Nc1cc(Nc2nccc(-c3cn(C)c4ccccc34)n2)c(OC)cc1N(C)CCN(C)C [osimertinib],area under confluence curve,"test compound dose 100 nM, dosing schedule: sequential, osimertinib-only DTP control AUC in same experiment: 13052, DMSO control AUC in same experiment: 28334",6580
same,area under confluence curve,"test compound dose 100 nM, dosing schedule: upfront, osimertinib-only DTP control AUC in same experiment: 17920, DMSO control AUC in same experiment: 28334",14800
Nc1ccc(/C=C/C(=O)NCc2cc3cc(-c4ccc(C(=O)N5CCC(F)(F)CC5)cc4)cc(-c4ccc(F)cc4)c3o2)cn1 + C=CC(=O)Nc1cc(Nc2nccc(-c3cn(C)c4ccccc34)n2)c(OC)cc1N(C)CCN(C)C [osimertinib],area under confluence curve,"test compound dose 100 nM, dosing schedule: sequential, osimertinib-only DTP control AUC in same experiment: 14258, DMSO control AUC in same experiment: 21913",6800
same,area under confluence curve,"test compound dose 100 nM, dosing schedule: upfront, osimertinib-only DTP control AUC in same experiment: 21499, DMSO control AUC in same experiment: 21913",12200
C=CCn1c(=O)c2cnc(Nc3ccc(N4CCN(C)CC4)cc3)nc2n1-c1cccc(C(C)(C)O)n1 + C=CC(=O)Nc1cc(Nc2nccc(-c3cn(C)c4ccccc34)n2)c(OC)cc1N(C)CCN(C)C [osimertinib],area under confluence curve,"test compound dose 100 nM, dosing schedule: sequential, osimertinib-only DTP control AUC in same experiment: 15001, DMSO control AUC in same experiment: 22064",13500
same,area under confluence curve,"test compound dose 100 nM, dosing schedule: sequential, osimertinib-only DTP control AUC in same experiment: 15044, DMSO control AUC in same experiment: 30604",11300
same,area under confluence curve,"test compound dose 100 nM, dosing schedule: upfront, osimertinib-only DTP control AUC in same experiment: 20672, DMSO control AUC in same experiment: 30604",16100
same,area under confluence curve,"test compound dose 100 nM, dosing schedule: upfront, osimertinib-only DTP control AUC in same experiment: 24924, DMSO control AUC in same experiment: 22064",20200
Nc1nc(Nc2ccc3c(c2)CCC(N2CCCC2)CC3)nn1-c1cc2c(nn1)-c1ccccc1CCC2 (stereo not given) + C=CC(=O)Nc1cc(Nc2nccc(-c3cn(C)c4ccccc34)n2)c(OC)cc1N(C)CCN(C)C [osimertinib],area under confluence curve,"test compound dose 300 nM, dosing schedule: sequential, osimertinib-only DTP control AUC in same experiment: 11273, DMSO control AUC in same experiment: 20197",6530
same,area under confluence curve,"test compound dose 300 nM, dosing schedule: sequential, osimertinib-only DTP control AUC in same experiment: 29087, DMSO control AUC in same experiment: 30008",12100
same,area under confluence curve,"test compound dose 300 nM, dosing schedule: upfront, osimertinib-only DTP control AUC in same experiment: 13449, DMSO control AUC in same experiment: 20197",7530
same,area under confluence curve,"test compound dose 300 nM, dosing schedule: upfront, osimertinib-only DTP control AUC in same experiment: 34430, DMSO control AUC in same experiment: 30008",11700
Cc1onc(C(=O)N2CCN(C(c3ccc(Cl)cc3)c3ccc(Cl)cc3)CC2)c1[N+](=O)[O-] + C=CC(=O)Nc1cc(Nc2nccc(-c3cn(C)c4ccccc34)n2)c(OC)cc1N(C)CCN(C)C [osimertinib],area under confluence curve,"test compound dose 1000 nM, dosing schedule: sequential, osimertinib-only DTP control AUC in same experiment: 8716, DMSO control AUC in same experiment: 45737",823
same,area under confluence curve,"test compound dose 1000 nM, dosing schedule: upfront, osimertinib-only DTP control AUC in same experiment: 11096, DMSO control AUC in same experiment: 45737",19300
COc1cc(CCc2cc(NC(=O)c3ccc(N4CC(C)NC(C)C4)cc3)n[nH]2)cc(OC)c1 (stereo not given) + C=CC(=O)Nc1cc(Nc2nccc(-c3cn(C)c4ccccc34)n2)c(OC)cc1N(C)CCN(C)C [osimertinib],area under confluence curve,"test compound dose 1000 nM, dosing schedule: sequential, osimertinib-only DTP control AUC in same experiment: 9508, DMSO control AUC in same experiment: 26668",4800
same,area under confluence curve,"test compound dose 1000 nM, dosing schedule: sequential, osimertinib-only DTP control AUC in same experiment: 10968, DMSO control AUC in same experiment: 21594",7160
same,area under confluence curve,"test compound dose 1000 nM, dosing schedule: upfront, osimertinib-only DTP control AUC in same experiment: 11298, DMSO control AUC in same experiment: 26668",2090
same,area under confluence curve,"test compound dose 1000 nM, dosing schedule: upfront, osimertinib-only DTP control AUC in same experiment: 17834, DMSO control AUC in same experiment: 21594",6660
CCn1nc(C2CCN(C(=O)CCO)CC2)nc1-c1cnc(N)c(-c2nnc(C(C)(C)C)o2)n1 + C=CC(=O)Nc1cc(Nc2nccc(-c3cn(C)c4ccccc34)n2)c(OC)cc1N(C)CCN(C)C [osimertinib],area under confluence curve,"test compound dose 1000 nM, dosing schedule: sequential, osimertinib-only DTP control AUC in same experiment: 12535, DMSO control AUC in same experiment: 43316",3140
same,area under confluence curve,"test compound dose 1000 nM, dosing schedule: sequential, osimertinib-only DTP control AUC in same experiment: 15163, DMSO control AUC in same experiment: 28684",9440
same,area under confluence curve,"test compound dose 1000 nM, dosing schedule: upfront, osimertinib-only DTP control AUC in same experiment: 15354, DMSO control AUC in same experiment: 43316",5490
same,area under confluence curve,"test compound dose 1000 nM, dosing schedule: upfront, osimertinib-only DTP control AUC in same experiment: 21337, DMSO control AUC in same experiment: 28684",15400
Cc1cccc(-c2[nH]c(C(C)(C)C)nc2-c2ccc3nccnc3c2)n1 + C=CC(=O)Nc1cc(Nc2nccc(-c3cn(C)c4ccccc34)n2)c(OC)cc1N(C)CCN(C)C [osimertinib],area under confluence curve,"test compound dose 1000 nM, dosing schedule: sequential, osimertinib-only DTP control AUC in same experiment: 13130, DMSO control AUC in same experiment: 20567",13600
same,area under confluence curve,[1],14500
same,area under confluence curve,"test compound dose 1000 nM, dosing schedule: upfront, osimertinib-only DTP control AUC in same experiment: 18577, DMSO control AUC in same experiment: 20567",20300
same,area under confluence curve,[2],25300
C[C@@H](Oc1cc(-c2cnn(C3CCNCC3)c2)cnc1N)c1c(Cl)ccc(F)c1Cl [Crizotinib] + C=CC(=O)Nc1cc(Nc2nccc(-c3cn(C)c4ccccc34)n2)c(OC)cc1N(C)CCN(C)C [osimertinib],area under confluence curve,[1],8360
same,area under confluence curve,[2],7510
